The values below come from PubChem BioAssay (EPA / NIEHS).

Each structure is given as a SMILES string. Active and inactive are the calls of the source. How the source made its calls: active means hit-call score of the fitted dose curve at least 0.9, where 1 is the maximum; inactive means score below 0.9.

Sequence of Hepatocyte nuclear factor 3-beta (Homo sapiens) (Q9Y261 whole entry, looked up): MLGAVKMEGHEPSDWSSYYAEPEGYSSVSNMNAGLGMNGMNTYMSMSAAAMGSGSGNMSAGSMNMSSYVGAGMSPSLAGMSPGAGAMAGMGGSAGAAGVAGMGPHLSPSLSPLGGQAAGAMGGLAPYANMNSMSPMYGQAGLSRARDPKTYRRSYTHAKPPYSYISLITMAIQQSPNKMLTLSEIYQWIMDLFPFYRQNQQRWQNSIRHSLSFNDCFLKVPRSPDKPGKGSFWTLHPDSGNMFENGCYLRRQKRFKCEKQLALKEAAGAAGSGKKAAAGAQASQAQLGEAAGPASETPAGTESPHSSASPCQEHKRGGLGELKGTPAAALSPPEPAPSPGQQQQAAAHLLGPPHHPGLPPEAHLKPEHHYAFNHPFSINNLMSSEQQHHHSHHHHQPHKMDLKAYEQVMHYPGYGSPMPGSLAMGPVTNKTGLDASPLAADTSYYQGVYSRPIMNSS

In this assay the target is Hepatocyte nuclear factor 3-beta (Homo sapiens) (UniProt Q9Y261). The experiment in a line: ATG_FoxA2_CIS: Attagene CIS-FACTORIAL HepG2 Assay for human Forkhead box A2 (FOXA2) (AID 2282942). The following applies: HepG2 cis-reporter transcription factor activity, 24 h; actives raise or lower the signal. As for the experimental part:
ATG_CIS is a cell-based, multiplexed-readout assay that uses HepG2, a human liver cell line, with measurements taken at 24 hours after chemical dosing in a 24-well plate.ATG_FoxA2_CIS is one of 52 assay component(s) measured or calculated from the ATG_CIS assay. It is designed to make measurements of mRNA induction, a form of inducible reporter, as detected with fluorescence intensity signals by Reverse transcription polymerase chain reaction (RT-PCR) and Capillary electrophoresis technology.Data from the assay component ATG_FoxA2_CIS was analyzed into 1 assay endpoint. This assay endpoint, ATG_FoxA2_CIS, was analyzed with bidirectional fitting relative to DMSO as the negative control and baseline of activity. Using a type of inducible reporter, measures of mRNA for gain or loss-of-signal activity can be used to understand the reporter gene at the transcription factor-level as they relate to the gene FOXA2. Furthermore, this assay endpoint can be referred to as a primary readout, because this assay has produced multiple assay endpoints where this one serves a reporter gene function. To generalize the intended target to other relatable targets, this assay endpoint is annotated to the dna binding intended target family, where the subfamily is forkhead box protein.
Human liver HepG2 cells are transiently transfected with multiple reporter transcription units (MRTUs) in 6-well plates using FuGene 6 reagent (Roche; 3 ml FuGene/1 mg DNA). The MRTU constructs are regulated by a cis-regulating element (promoter). […] A major difference between the CIS and TRANS system is that in CIS activities of endogenous TFs are measured, whereas the TRANS assay evaluates changes in activities of exogenous, chimeric NR-Gal4 proteins. […] At the end of 24 hour incubation, total RNA was isolated using TriZol reagent (Invitrogen). The isolated RNA is then reverse-transcribed using oligo(dT) primer and Mo-MLV reverse transcriptase (Invitrogen) with DNAse I (Ambion) treatment for 30 min. The one-tenth of the produced cDNA was amplified by PCR using Taq DNA polymerase (Invitrogen) and two reporter sequence-specific primers. The PCR products were fluorescently labeled by primer extension with 6-arboxyfluorescein (6-FAM) 5'-labeled reporter sequence-specific primer (2 min at 95 C, 20 s at 68 C and 10 min at 72 C) and these products were digested with 5U of HpaI (New England Biolabs) for 2h at 37 C. The fragments were purified using Qiaquick PCR columns (Qiagen), analyzed on an ABI 3130xL genetic analyzer (Applied Biosystems) with peak positions identified by using a set of X-rhodamine (ROX)-labeled MapMarker1000 molecular weight standards (BioVentures). The raw capillary electrophoresis data was processed using Attagraph software (Attagene).
On to `O=c1oc2ccccc2c(O)c1C(CC(O)c1ccc(-c2ccc(Br)cc2)cc1)c1ccccc1` (stereo not given), for which the molecule was called inactive.

Turning to `CC1(C)COP(Oc2ccccc2)OC1`, the molecule was classed as inactive.

`Fc1cccc(Cl)c1CCl`: the result was inactive. For the molecule `CCOP(=O)(OCC)SCCSCC`, the outcome was inactive. As to `C=CC(F)(C(F)(F)F)C(F)(F)C(F)(F)F` (stereo not given), the molecule was classed as inactive. Turning to `Oc1c(Cl)cc(Cl)cc1Cl`, the result was inactive. `CCCCOC(C)=O`: the molecule was called inactive. As for `C=CCOC(F)(C(F)(F)F)C(F)(F)F`, the molecule was called inactive. `CCOP(=S)(OCC)SCS(=O)(=O)C(C)(C)C`: the molecule was classed as inactive. For the molecule `CC(C)N(C(=O)CCl)c1ccccc1`, the result was inactive.

Broadly, the AC50 is the concentration giving half of the maximal activity seen. In the case of `CNC(=O)N(C)c1nc2ccccc2s1`, the AC50 is 26.8 µM (active). For `Nc1ccc(N)cc1`, the molecule was classed as inactive. The same measure, in the same setting: under `CCOC(=O)c1ccccc1S(=O)(=O)NC(=O)Nc1nc(Cl)cc(OC)n1` stands “inactive”; under `Clc1cccc(Cl)c1Cl`, “inactive”.

Turning to `Brc1c(Br)c(Br)c(Oc2c(Br)c(Br)c(Br)c(Br)c2Br)c(Br)c1Br`, the outcome was inactive. In the case of `CC(C=O)Cc1ccc2c(c1)OCO2` (stereo not given), the call was inactive.

Take `COc1nn(C(=O)NS(=O)(=O)c2ccccc2OC(F)(F)F)c(=O)n1C`: the molecule was classed as inactive. On to `[Cl][Sn]([c]1ccccc1)([c]1ccccc1)[c]1ccccc1`, for which the call was inactive. In the case of `O=C1C[C@@H]2OCC=C3CN4CC[C@]56c7ccccc7N1[C@H]5[C@H]2[C@H]3C[C@H]46`, the molecule was called inactive. As to `Clc1ccc(C(Cl)(Cl)Cl)cn1`, the call was inactive. With `CC(C)(C)c1ccc(CCOc2ncnc3ccccc23)cc1`, the molecule was called inactive.

In the case of `Cc1ccc(CCl)cc1`, the call was inactive. `Clc1cnc(Oc2ccc(Oc3ncc(Cl)cc3Cl)cc2)c(Cl)c1`: the call was inactive. As to `CCCCN(CCCC)C(=S)S`, the AC50 was 100 µM (active). As to `O=C(NC(=O)c1c(F)cccc1F)Nc1ccc(Cl)cc1`, the result was inactive. As to `C=CC(=O)OCC(COC(=O)C=C)(COC(=O)C=C)COC(=O)C=C`, the outcome was inactive. Take `Cc1cccc(N=Nc2ccc(N(C)C)cc2)c1`: the molecule was classed as inactive.

On to `COc1ccc([N+](=O)[O-])cc1O`, for which the molecule was classed as inactive. Turning to `O=C(O)c1cc(I)cc(I)c1I`, the outcome was inactive. Regarding `OC(Cc1ccccc1Cl)(Cn1[nH]cnc1=S)C1(Cl)CC1` (stereo not given), the result was inactive. Turning to `CCCCCCCCCCCCOS(=O)(=O)O`, the call was inactive. For `C[C@@H]1O[C@@H](O[C@H]2C[C@@H](O)[C@]3(CO)[C@H]4[C@H](O)C[C@]5(C)[C@@H](C6=CC(=O)OC6)CC[C@]5(O)[C@@H]4CC[C@]3(O)C2)[C@H](O)[C@H](O)[C@H]1O`, the result was inactive. Consider `CCCCCCCCCCCCCl`, for which the outcome was inactive. With `COC(F)(C(F)(F)C(F)(F)F)C(F)(C(F)(F)F)C(F)(F)F` (stereo not given), the molecule was called inactive. For `CCC[N+](CCC)(CCC)CCC`, the molecule was classed as inactive. The same measure, in the same setting: under `CC(c1ccc(O)cc1)c1ccc(O)cc1` stands “inactive”; under `CC(C)(C)c1ccccc1O`, “inactive”; under `CCCCN(CCCC)C(=S)[S-].CCCCN(CCCC)C(=S)[S-].[Ni+2]`, “inactive”. For `O=S(=O)(Oc1ccc(Cl)cc1)c1ccc(Cl)cc1`, the call was inactive. Still for that read-out and setting: in the case of `CCC[CH2][Sn]([Cl])([Cl])[CH2]CCC` it was “inactive”.
